The target of assay [1] is Tyrosine-protein kinase CSK (Homo sapiens) (UniProt P41240). The conditions noted are these: at 1 µM.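 Note: each value is an averaged inhibition reading.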
Assay [2] deals with T1, Discoidin domain-containing receptor 2 (Homo sapiens) (UniProt Q16832).
T1 sequence (whole entry): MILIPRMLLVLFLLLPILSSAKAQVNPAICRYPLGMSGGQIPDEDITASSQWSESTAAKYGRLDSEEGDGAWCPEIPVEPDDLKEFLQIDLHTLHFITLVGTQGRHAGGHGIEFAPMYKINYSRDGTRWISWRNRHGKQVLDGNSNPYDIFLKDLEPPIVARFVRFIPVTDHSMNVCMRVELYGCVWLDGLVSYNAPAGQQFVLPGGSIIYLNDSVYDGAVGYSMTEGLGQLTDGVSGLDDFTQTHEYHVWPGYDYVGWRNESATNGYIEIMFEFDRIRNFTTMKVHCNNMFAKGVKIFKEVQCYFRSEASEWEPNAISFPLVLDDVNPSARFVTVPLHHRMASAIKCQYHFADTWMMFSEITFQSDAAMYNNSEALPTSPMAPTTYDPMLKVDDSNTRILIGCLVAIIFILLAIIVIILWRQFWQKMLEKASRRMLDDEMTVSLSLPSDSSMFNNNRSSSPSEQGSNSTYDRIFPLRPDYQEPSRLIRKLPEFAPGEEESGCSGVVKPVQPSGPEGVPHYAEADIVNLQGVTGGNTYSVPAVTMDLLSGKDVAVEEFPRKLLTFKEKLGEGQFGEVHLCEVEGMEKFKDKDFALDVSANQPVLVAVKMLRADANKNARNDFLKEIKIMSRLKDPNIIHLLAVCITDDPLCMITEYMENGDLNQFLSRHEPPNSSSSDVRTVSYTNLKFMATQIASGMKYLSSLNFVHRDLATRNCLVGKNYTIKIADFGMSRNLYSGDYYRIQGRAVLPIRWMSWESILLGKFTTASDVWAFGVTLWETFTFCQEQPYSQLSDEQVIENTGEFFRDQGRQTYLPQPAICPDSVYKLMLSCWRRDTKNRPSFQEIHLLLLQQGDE
The conditions noted are these: at 0.1 µM.

Assay [3] addresses T1, Discoidin domain-containing receptor 2 (Homo sapiens). The conditions noted are these: at 1 µM.
The target in assay [4] is Epidermal growth factor receptor (Homo sapiens) (UniProt P00533). Conditions: at 0.1 µM.
For assay [5] the target is unchanged. Conditions: at 1 µM.
In assay [6] the test system is Epidermal growth factor receptor (Homo sapiens), P00533 [L858R]. The conditions noted are these: at 0.1 µM.
Assay [7] shares this test system. Conditions: at 1 µM.
The subject of assay [8] is Epidermal growth factor receptor (Homo sapiens), P00533 [L861Q]. Conditions: at 0.1 µM.
Assay [9] shares this test system. The conditions noted are these: at 1 µM.
The subject of assay [10] is Epidermal growth factor receptor (Homo sapiens), P00533 [T790M]. The conditions noted are these: at 0.1 µM.
Assay [11] has the same test system. The conditions noted are these: at 1 µM.
The subject of assay [12] is Epidermal growth factor receptor (Homo sapiens), P00533 [L858R,T790M]. The conditions noted are these: at 0.1 µM.
Assay [13] shares this test system. Conditions: at 1 µM.
The target in assay [14] is Ephrin type-A receptor 2 (Homo sapiens) (UniProt P29317). Conditions: at 0.1 µM.
For assay [15] the target is unchanged. Conditions: at 1 µM.
Assay [16] addresses T2, Ephrin type-A receptor 3 (Homo sapiens) (UniProt P29320).
T2 sequence (whole entry): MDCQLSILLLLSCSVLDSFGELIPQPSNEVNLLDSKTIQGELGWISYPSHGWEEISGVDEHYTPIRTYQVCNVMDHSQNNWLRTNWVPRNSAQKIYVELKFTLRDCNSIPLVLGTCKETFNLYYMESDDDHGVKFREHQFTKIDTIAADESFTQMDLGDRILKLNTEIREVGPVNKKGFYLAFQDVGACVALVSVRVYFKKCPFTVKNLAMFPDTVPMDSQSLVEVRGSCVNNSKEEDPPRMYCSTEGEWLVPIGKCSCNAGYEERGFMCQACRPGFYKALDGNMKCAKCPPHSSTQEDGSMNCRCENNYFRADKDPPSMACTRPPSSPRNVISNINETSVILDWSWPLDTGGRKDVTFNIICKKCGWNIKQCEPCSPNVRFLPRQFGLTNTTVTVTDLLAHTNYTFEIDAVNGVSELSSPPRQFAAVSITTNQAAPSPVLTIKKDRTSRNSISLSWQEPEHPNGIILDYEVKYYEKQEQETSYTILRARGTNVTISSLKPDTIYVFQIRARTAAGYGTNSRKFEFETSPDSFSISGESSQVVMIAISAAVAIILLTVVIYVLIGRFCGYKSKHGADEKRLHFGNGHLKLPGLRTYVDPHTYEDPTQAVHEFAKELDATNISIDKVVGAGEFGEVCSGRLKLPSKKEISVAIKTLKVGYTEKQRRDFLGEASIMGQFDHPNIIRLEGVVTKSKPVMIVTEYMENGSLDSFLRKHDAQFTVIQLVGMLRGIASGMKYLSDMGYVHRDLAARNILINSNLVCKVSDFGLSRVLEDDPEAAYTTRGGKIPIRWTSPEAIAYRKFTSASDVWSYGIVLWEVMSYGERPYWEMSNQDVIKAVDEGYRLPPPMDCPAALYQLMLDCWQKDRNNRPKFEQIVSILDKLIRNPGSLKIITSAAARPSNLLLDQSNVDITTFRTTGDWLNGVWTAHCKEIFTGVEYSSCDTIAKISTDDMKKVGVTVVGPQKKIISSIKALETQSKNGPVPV
The conditions noted are these: at 0.1 µM.

Assay [17] has as its target T2, Ephrin type-A receptor 3 (Homo sapiens). The conditions noted are these: at 1 µM.
The target of assay [18] is Ephrin type-A receptor 4 (Homo sapiens) (UniProt P54764). The conditions noted are these: at 0.1 µM.
Assay [19] shares this target. Conditions: at 1 µM.
Assay [20] has as its target T3, Ephrin type-B receptor 2 (Homo sapiens) (UniProt P29323).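 Note: reported as mean inhibition of EPHB2, from the GSK PKIS dataset.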
T3 sequence (whole entry): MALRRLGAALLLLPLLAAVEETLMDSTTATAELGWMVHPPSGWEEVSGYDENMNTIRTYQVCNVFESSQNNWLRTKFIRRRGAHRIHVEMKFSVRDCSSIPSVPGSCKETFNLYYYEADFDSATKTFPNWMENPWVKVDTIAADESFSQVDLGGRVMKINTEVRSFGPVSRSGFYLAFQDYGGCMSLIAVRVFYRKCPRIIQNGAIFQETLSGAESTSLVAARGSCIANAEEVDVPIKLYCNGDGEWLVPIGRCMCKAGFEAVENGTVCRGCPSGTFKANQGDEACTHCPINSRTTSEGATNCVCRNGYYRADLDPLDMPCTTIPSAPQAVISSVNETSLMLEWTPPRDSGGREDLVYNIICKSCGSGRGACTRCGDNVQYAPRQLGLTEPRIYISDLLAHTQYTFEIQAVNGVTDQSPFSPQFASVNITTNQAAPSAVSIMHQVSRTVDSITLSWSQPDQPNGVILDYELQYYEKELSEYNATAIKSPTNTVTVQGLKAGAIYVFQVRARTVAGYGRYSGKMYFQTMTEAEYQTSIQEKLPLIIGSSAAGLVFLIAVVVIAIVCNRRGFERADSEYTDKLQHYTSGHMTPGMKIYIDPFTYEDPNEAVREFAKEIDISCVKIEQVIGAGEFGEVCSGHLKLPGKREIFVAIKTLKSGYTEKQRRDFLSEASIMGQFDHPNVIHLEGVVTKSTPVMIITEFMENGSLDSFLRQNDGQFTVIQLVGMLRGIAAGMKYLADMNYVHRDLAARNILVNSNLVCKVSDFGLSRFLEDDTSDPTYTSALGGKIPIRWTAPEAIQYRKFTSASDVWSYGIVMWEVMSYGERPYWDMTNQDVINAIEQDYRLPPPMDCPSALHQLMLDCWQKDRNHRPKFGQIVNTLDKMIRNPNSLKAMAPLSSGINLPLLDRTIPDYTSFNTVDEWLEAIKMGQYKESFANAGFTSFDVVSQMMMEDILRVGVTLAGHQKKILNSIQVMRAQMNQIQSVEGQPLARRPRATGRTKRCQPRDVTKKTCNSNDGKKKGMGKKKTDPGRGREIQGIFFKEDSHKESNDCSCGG
Conditions: at 0.1 µM.

The structures appear in SMILES notation.

A word on the inhibition: it is the drop in the measured response relative to a control, in per cent.

Epidermal growth factor receptor (Homo sapiens), sequence (P00533 whole entry): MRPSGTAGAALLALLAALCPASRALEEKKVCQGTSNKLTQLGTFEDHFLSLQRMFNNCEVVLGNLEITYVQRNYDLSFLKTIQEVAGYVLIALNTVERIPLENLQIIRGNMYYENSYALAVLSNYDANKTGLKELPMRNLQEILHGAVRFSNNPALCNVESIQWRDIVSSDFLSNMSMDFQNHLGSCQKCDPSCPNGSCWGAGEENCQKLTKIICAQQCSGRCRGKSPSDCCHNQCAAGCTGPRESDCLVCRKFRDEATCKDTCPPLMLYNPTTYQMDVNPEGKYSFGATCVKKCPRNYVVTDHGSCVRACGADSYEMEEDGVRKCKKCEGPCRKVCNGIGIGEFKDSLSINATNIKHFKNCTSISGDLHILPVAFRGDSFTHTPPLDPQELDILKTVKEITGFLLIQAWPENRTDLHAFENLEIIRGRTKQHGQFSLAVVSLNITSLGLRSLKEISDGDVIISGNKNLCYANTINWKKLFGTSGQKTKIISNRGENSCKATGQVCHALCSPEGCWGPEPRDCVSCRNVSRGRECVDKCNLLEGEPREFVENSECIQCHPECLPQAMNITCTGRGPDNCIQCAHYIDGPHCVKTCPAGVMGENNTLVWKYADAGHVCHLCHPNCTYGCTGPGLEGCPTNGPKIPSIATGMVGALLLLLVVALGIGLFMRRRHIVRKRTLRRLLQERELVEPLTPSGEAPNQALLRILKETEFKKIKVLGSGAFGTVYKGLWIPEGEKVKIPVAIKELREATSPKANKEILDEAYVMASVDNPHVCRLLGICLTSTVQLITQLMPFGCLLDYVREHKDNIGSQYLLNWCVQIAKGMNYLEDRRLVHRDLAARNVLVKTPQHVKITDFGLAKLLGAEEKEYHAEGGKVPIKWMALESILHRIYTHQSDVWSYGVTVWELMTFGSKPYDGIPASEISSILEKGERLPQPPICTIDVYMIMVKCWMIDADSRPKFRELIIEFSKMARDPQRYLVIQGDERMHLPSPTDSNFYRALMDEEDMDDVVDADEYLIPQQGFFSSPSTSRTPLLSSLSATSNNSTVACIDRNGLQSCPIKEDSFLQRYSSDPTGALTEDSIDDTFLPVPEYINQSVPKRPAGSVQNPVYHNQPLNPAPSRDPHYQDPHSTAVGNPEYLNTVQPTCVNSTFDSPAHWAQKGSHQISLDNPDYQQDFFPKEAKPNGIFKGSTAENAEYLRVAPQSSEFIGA
Ephrin type-A receptor 4 (Homo sapiens), sequence (P54764 whole entry): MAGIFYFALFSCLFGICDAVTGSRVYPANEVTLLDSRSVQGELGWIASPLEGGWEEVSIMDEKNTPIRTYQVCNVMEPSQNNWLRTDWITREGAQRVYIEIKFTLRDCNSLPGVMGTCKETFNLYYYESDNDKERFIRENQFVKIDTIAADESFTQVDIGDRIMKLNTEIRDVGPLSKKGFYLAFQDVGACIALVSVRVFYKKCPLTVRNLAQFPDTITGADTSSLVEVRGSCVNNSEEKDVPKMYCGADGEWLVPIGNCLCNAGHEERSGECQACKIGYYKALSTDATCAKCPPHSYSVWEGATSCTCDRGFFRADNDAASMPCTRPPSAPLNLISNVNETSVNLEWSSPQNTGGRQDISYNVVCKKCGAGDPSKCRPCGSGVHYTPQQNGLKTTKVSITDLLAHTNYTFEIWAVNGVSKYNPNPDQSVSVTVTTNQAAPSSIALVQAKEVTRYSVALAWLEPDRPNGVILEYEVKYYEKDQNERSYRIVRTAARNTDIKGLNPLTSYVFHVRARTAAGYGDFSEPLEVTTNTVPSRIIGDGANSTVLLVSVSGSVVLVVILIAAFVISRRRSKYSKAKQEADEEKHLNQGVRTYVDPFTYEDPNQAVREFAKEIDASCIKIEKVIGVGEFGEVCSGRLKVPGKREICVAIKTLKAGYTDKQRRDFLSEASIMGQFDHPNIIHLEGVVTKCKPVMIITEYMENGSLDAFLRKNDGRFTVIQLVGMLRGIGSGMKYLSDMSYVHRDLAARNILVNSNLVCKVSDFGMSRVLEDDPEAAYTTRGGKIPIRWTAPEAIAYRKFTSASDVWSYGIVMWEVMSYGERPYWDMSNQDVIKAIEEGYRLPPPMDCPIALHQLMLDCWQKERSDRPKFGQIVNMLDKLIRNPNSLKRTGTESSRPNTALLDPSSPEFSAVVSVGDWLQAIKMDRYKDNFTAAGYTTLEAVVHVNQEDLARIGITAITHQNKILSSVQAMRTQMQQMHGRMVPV
Ephrin type-A receptor 2 (Homo sapiens), sequence (P29317 whole entry): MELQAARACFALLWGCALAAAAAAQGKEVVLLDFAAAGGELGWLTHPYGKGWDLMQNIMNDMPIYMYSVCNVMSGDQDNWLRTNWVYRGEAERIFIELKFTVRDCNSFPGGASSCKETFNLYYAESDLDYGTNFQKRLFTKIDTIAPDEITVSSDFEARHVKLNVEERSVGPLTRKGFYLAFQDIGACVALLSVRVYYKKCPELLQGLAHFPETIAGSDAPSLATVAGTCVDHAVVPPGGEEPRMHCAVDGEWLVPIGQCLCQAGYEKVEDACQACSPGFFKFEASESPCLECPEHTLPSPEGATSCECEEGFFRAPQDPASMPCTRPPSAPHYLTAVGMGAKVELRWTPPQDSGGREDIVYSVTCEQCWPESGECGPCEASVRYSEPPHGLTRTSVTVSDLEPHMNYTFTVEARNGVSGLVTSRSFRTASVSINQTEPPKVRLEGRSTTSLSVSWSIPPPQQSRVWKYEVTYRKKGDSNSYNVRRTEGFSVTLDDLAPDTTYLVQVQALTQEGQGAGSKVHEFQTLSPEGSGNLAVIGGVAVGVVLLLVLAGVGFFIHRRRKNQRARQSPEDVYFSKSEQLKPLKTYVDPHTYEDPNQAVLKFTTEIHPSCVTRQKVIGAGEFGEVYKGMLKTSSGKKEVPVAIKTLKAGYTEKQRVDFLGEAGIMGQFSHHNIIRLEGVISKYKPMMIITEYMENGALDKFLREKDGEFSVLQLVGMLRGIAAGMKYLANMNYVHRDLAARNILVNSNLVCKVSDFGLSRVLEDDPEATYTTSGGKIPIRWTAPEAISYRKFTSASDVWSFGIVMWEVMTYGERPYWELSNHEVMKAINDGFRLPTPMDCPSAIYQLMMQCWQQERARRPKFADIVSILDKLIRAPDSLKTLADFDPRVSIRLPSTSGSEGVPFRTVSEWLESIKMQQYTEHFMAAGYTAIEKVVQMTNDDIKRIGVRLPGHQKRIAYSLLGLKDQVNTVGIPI
Epidermal growth factor receptor (Homo sapiens), P00533 [L858R], sequence (P00533 whole entry L858R): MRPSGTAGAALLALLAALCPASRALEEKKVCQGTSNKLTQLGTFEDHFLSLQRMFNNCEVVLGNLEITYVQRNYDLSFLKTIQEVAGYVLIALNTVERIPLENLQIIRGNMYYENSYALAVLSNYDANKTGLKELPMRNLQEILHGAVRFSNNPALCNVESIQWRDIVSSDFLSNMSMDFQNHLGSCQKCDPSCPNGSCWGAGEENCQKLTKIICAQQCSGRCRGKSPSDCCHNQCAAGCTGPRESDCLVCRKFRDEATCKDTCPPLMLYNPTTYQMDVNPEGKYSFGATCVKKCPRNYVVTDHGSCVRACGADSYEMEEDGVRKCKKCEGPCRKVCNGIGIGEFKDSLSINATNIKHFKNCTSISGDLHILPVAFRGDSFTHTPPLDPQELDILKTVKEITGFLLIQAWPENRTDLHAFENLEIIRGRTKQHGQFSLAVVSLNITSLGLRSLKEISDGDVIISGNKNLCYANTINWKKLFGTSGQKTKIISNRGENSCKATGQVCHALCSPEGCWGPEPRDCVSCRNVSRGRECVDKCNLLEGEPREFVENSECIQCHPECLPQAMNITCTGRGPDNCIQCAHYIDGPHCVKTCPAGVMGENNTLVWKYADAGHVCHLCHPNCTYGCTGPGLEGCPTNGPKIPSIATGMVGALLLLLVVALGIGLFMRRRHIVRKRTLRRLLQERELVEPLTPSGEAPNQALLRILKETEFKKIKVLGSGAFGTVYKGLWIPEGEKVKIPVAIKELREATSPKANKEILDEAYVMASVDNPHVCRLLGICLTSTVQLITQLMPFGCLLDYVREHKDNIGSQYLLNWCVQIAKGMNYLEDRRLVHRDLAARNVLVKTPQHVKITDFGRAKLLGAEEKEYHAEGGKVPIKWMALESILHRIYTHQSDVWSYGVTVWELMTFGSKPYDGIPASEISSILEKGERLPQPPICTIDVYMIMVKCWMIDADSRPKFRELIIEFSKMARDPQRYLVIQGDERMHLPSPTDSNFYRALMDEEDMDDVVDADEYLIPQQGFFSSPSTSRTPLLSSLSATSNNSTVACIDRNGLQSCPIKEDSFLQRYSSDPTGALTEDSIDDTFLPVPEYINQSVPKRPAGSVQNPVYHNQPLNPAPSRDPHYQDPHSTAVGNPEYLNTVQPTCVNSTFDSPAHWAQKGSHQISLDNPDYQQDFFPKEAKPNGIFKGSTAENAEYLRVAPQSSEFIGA
Tyrosine-protein kinase CSK (Homo sapiens), sequence (P41240 2-450 limits assumed): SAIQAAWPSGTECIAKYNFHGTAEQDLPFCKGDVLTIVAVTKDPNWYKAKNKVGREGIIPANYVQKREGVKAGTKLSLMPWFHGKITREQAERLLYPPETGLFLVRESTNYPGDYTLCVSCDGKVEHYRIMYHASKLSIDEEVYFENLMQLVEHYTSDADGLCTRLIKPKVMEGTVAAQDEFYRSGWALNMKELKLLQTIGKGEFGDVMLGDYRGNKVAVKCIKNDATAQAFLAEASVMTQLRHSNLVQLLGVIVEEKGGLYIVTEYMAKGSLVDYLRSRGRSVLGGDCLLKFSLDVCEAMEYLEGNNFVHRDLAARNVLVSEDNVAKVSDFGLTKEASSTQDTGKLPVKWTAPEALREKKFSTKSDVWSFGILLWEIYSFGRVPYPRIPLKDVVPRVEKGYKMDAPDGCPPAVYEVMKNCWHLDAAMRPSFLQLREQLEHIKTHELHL

For the compound `COc1cc2c(cc1Nc1nc(N3CCc4ccccc43)c3cc[nH]c3n1)N(C(=O)CN(C)C)CC2`, the inhibition in assay [1] was 0.41%; in assay [2], 0.28%; in assay [3] it was 0.74%; in assay [4] it was -0.08%; in assay [5] it was 1.28%; in assay [6], 1.45%. In addition, the inhibition in assay [7] was 2.18%; in assay [8], 1.47%; in assay [9], -0.39%; in assay [10], 1.57%; in [11], 2.36%; in assay [12], 3.77%. The inhibition worked out at 9.23% in assay [13]; 2.22% in assay [14]; 2.11% in assay [15]; 2.13% in [16]; 0.93% in assay [17]; 3.39% in assay [18]. In addition, the figures for the inhibition in [19] and in assay [20] were 6.36% and 2.81%, respectively.
As for `COC(=O)Nc1nc2cc(Oc3ccc(NC(=O)Nc4cccc(C(=O)O)c4)cc3)ccc2[nH]1`, the inhibition in [2] is 8.64%; in assay [3], 48.8%; in [4], -1.69%; in [5], -2.11%; in assay [6] it was 2.63%; in assay [7], 2.26%. Besides, the inhibition in assay [8] was 2.15%; in assay [9], 0.36%; in assay [10], 1.78%; in assay [11] it was 0.98%; in assay [12] it was -0.04%; in assay [13] it was 1.58%. Also, the inhibition was -2.05% in [14]; -4.67% in [15]; -2.34% in assay [16]; -2.49% in assay [17]; 4.23% in assay [18]; 5.32% in assay [19]. In assay [20], the inhibition came out at 0.25%.
Regarding `COc1ccccc1Nc1ncc(-c2ccccc2)o1`, the inhibition amounted to 3.11% in assay [1]; 0.86% in [2]; 0.42% in assay [3]; 1.13% in assay [4]; 5.3% in assay [5]; 0.79% in [6]. Also, the inhibition in [7] stood at 0.46%; in assay [8] it was 1.31%; in assay [9], 1.75%; in assay [10], 2.11%; in [11] it was 2.18%; in assay [12], 1.54%. In addition, the inhibition in [13] is 1.28%; in assay [14], 2.74%; in assay [15], 1.76%; in assay [16], 2.8%; in assay [17], 4.86%; in assay [18], 7.21%. In addition, the values for the inhibition in [19] and in assay [20] were 12.8% and 7.35%, respectively.
Regarding `CNC(=O)c1cncc(/C=C/c2c(Cl)cccc2Cl)c1`, the inhibition in [1] is 10.6%; in [2], 3.42%; in assay [3], 21.2%; in assay [4], -0.54%; in assay [5], 0.79%; in assay [6], 0.61%. In addition, the inhibition in assay [7] came out at 14.2%; in [8], 2.27%; in assay [9], 4.01%; in assay [10], 1.23%; in assay [11], 0.83%; in assay [12], 0.18%. Also, the inhibition was 3.2% in assay [13]; 0.35% in [14]; 17.3% in assay [15]; -0.5% in assay [16]; 5.3% in assay [17]; 7.99% in [18]. Moreover, the inhibition in assay [19] was found to be 43.6%; in [20] it was 10.3%.
Consider `Cn1cc(C=C2C(=O)Nc3cccnc32)c2ccccc21`, for which the inhibition was -0.79% in [1]; 0.93% in [2]; 4.03% in [3]; 1.74% in [14]; 0.79% in assay [15]; 2.31% in assay [16]. Also, the inhibition in assay [17] is 4.83%; in assay [18], 5.07%; in assay [19], 6.23%; in [20], 3.99%.
On to `O=C1NC(=O)C(N2CCc3ccccc32)=C1c1ccc(Cl)cc1`, for which the inhibition was 0.75% in assay [1]; 3.2% in [2]; 8.8% in [3]; -0.66% in assay [4]; 3.22% in assay [5]; -1.38% in [6]. Besides, the inhibition in [7] is 5.23%; in assay [8], 4.7%; in [9], 2.74%; in assay [10] it was 2.82%; in assay [11], -0.47%; in [12], 1.35%. The inhibition came to 2.67% in assay [13]; 1.33% in [14]; 1.75% in [15]; 3.76% in assay [16]; 3.61% in [17]; 8.28% in assay [18]. The values for the inhibition in assay [19] and in assay [20] were 3.43% and 5.72%, respectively.

The values are drawn from ChEMBL document CHEMBL1961873, “Compounds: GSK PKIS; Assays: Nanosyn kinase panel” (2012).
